A selection: hits, their analogues and other compounds. The true share with any hit is near 0.93%.
MEP2-GFP yeast – modulators of MEP2-GFP levels in yeast, primary screen, S. cerevisiae, multiplex flow cytometry, MLPCN library; S. cerevisiae MEP2-GFP strain, 3 h; 100% = DMSO control level; GFP response vs DMSO, % at 10 µM; 330,000 compounds, 0.51% hits;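 active = GFP response versus DMSO above a set limit, roughly screen mean plus 3 SD, cut at about 180% in these data; inconclusive = fewer than 70 cells counted for a yeast strain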;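 also: median GFP fluorescence of the barcode-gated MEP2-GFP cells per well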
RPL19A-GFP yeast – RPL19A-GFP expression modulators in yeast, primary screen, cell-based, S. cerevisiae, multiplex flow cytometry, MLPCN. percent response vs DMSO, % at 10 µM. AID 2025, 2009. 330,000 compounds, 0.3% hits. S. cerevisiae RPL19A-GFP strain, 3 h; active compounds read low;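 active = percent response vs DMSO below 50%; inconclusive = fewer than 70 events counted for the yeast strain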;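 also: median channel GFP fluorescence of the barcoded RPL19A-GFP strain; lower means less RPL19A-GFP as with rapamycin TOR inhibition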
CIT2-GFP yeast – modulators of CIT2-GFP expression in yeast, primary screen, S. cerevisiae, GFP fusion, multiplex flow cytometry, MLPCN library; S. cerevisiae CIT2-GFP strain, 3 h; 100 means same as DMSO wells; GFP response vs DMSO, % at 10 µM; 320,000 compounds, 0.065% hits; AID 2029, 2009;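 active = GFP response relative to DMSO above a set limit, near the screen mean plus 3 SD, cut at about 150% in these data; inconclusive = Fewer than 70 cells measured for a yeast strain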;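 also: ratio of well median GFP fluorescence to mean of DMSO wells on the plate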
LAP4 TOR yeast – modulators of LAP4-GFP expression in yeast, primary screen, S. cerevisiae, multiplex flow cytometry, MLPCN library; 3 h; median GFP as percent of DMSO wells; GFP response vs DMSO, % at 10 µM; 320,000 compounds, 0.34% hits; AID 2023, 2009;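 active = GFP response vs DMSO above a set limit, about the screen mean plus 3 SD, cut at about 150% in these data; inconclusive = under 70 cell events counted for the yeast strain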
AGP1-GFP MLPCN – modulators of AGP1-GFP expression in yeast TOR pathway, primary screen, cell-based, multiplex flow cytometry, S. cerevisiae, MLPCN library | GFP response vs DMSO, % at 10 µM | 320,000 compounds, 0.02% hits | 3 h; GFP as percent of DMSO wells;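 active = GFP response relative to DMSO above a set limit, near screen average plus 3 SD, cut at about 150% in these data; inconclusive = fewer than 70 cells counted for the yeast strain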;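 also: median GFP channel fluorescence of the gated AGP1 strain per well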
A number is an active result; i = inactive; ? = inconclusive; nt = no result given; + = active, no number; [ ] = remark or other dose.

SMILES	MEP2-GFP yeast	RPL19A-GFP yeast	CIT2-GFP yeast	LAP4 TOR yeast	AGP1-GFP MLPCN
CC(C)[C@H](NC(=O)N1CCn2c1nc1ccccc12)C(=O)NCC1CCCO1 (stereo partly drawn)	i	i	i	i	i
Cc1nnc(SCCn2c(N3CCN(C)CC3)nc3c2c(=O)[nH]c(=O)n3C)s1	184[may fluoresce violet]	i	?	i	i
Cc1[nH]c2ccccc2c1/C=N/NC(=O)Nc1ccccc1	i	23.7[may fluoresce violet]	?	i	?
COc1ccc(C)cc1NC(=O)C/C(C)=N/NC(=O)Cc1cccc2ccccc12	?	35[may fluoresce violet]	?	i	?
O=C(/C=C/c1ccc(F)cc1)NC(=S)Nc1ccccc1	i	i	i	i	i
CC(C)CCNC(=O)C(=O)NCc1ccccc1	i	i	i	i	i
CC(C)n1c(SCC(=O)N2CCCCC2)nc2c1c(=O)n(C)c(=O)n2C	305[may fluoresce violet]	i	?	i	i
Cc1c(OCC(=O)N(C)c2ccccc2)ccc2c3c(c(=O)oc12)CCC3	i	i	i	i	i
COC(=O)C1=CN(Cc2ccc(OC)cc2)C=C(C(=O)OC)C1c1ccsc1	257[may fluoresce violet]	i	?	i	i
Cc1ccc(-c2csc3ncn(C(C)C(=O)O)c(=O)c23)cc1 (stereo not drawn)	i	i	i	i	i
C/C(N)=C(/C#N)C(=O)CSc1nc2scc(-c3ccccc3)c2c(=O)n1C	i	i	i	i	i
CCOC(=O)c1ccc(N2CN(C3CCCCC3)CNC2=S)cc1	237[may fluoresce violet]	31[may fluoresce violet]	?	i	?
O=C(Nc1c2ccccc2nc2ccccc12)C(Cl)(Cl)Cl	i	46	i	i	i
CN(C)CCNC(=O)c1coc(=O)c(Br)c1	532[may fluoresce violet]	17[may fluoresce violet]	?	i	?
CN1CCN(CCCCOc2ccccc2C=O)CC1	i	i	i	163	i
COc1ccccc1NS(=O)(=O)c1cccc(C(=O)NCC(c2ccc(F)cc2)N2CCOCC2)c1 (stereo not drawn)	i	i	i	i	i
NNC(=O)c1ccc(CSc2nc3ccccc3[nH]2)cc1	i	45[may fluoresce violet]	?	i	?
Cc1c(OCc2ccccc2)c(=O)ccn1Cc1ccc(Cl)cc1	i	i	i	i	i
CCCCCCc1cc2cc(S(=O)(=O)c3ccc(F)cc3)c(=O)oc2cc1O	212[may fluoresce violet]	i	?	i	i
Cc1ccc(NC(=S)N(CCCN2CCOCC2)Cc2cccs2)c(C)c1	222	i	i	i	i
CCCn1cc(S(=O)(=O)CC(=O)Nc2ccc(OCC)cc2)c2ccccc21	505.5[may fluoresce violet]	i	?	i	i
Cc1onc(-c2ccccc2)c1C(=O)N1CCN(c2ncccc2C(F)(F)F)CC1	i	i	153.8[may fluoresce green]	i	i
CCOc1ccc(NC(=O)CCC(=O)NNC(=O)COc2ccc(C)cc2)cc1	i	i	i	i	i
CC1(NC(=O)c2cccc(S(=O)(=O)N3CCN(c4ccc(F)cc4)CC3)c2)CCS(=O)(=O)C1 (stereo not drawn)	i	i	i	i	i
Cc1cccn2c(=O)c(/C=C(\C#N)C(=O)NCc3ccco3)c(N3CCCCC3)nc12	178.4[may fluoresce violet]	i	?	i	i
SMILES	MEP2-GFP yeast	RPL19A-GFP yeast	CIT2-GFP yeast	LAP4 TOR yeast	AGP1-GFP MLPCN
CC(Oc1ccccc1)C(=O)Nc1nc(-c2ccncc2)cs1 (stereo not drawn)	i	i	i	i	i
O=C(c1ccc([N+](=O)[O-])s1)N1CCN(c2ccccn2)CC1	i	i	i	i	i
Cc1ccc(C)c(-n2c(Cc3cc(=O)[nH]c(=O)[nH]3)nnc2SCC(=O)NCC2CCCO2)c1 (stereo not drawn)	234[may fluoresce violet]	23[may fluoresce violet]	?	i	?
CNc1cc(CSC)nc(SCc2ccc(Cl)cc2Cl)n1	i	i	i	164	i
COc1cc2c(cc1OC)C(C(=O)Nc1cccc(C)n1)C(c1cccnc1)N(C)C2=O (stereo not drawn)	255.7[may fluoresce violet]	48.7[may fluoresce violet]	?	i	?
CCCN(c1ccccc1F)S(=O)(=O)c1cc(-c2cc(C)no2)ccc1OC	i	47	i	i	i
Cc1ccc(NC(=O)c2cc3ccccc3oc2=N)cc1	i	i	i	i	i
CCOc1ccc(S(=O)(=O)Nc2cccc(C(=O)NCC(c3ccccc3)N(C)C)c2)cc1 (stereo not drawn)	i	i	i	i	i
CCOc1cccc(CN2CCN(CCCc3ccccc3)C(CCO)C2)c1O (stereo not drawn)	514[may fluoresce violet]	46[may fluoresce violet]	?	i	i
CC(=O)Oc1ccc(/C=C(\NC(=O)c2ccco2)C(=O)Nc2ccc(C(C)=O)cc2)cc1	532[may fluoresce violet]	i	?	i	i
CC1CCN(C(=O)CSc2nc3c(c(=O)n(C)c(=O)n3C)n2C)CC1	i	i	i	i	i
CCNc1nc(-c2ccc(Cl)cc2)cs1	i	i	i	167	i
Cc1ccc(Cn2ccc(=O)c(OCc3ccccc3)c2C)cc1	234[may fluoresce violet]	i	?	i	i
Cc1ccc(N=c2oc3cc(O)ccc3cc2C(N)=O)cc1	613.6[may fluoresce violet]	48.6[may fluoresce violet]	?	i	i
O=S(=O)(/N=C(/c1ccc(Cl)cc1)N1CCOCC1)c1ccc(Cl)cc1	278.6[may fluoresce violet]	nt	?	i	?
Cc1ccc(S(=O)(=O)N2CCC(=O)N(CCOCc3ccc(F)cc3)CC2)cc1	i	i	i	i	i
CC1=CN2C(=N)/C(=C/c3ccco3)C(=O)N=C2S1	i	i	i	i	i
COc1ccc(C(=O)N(C(C)C)C(C)C)c(OC)c1	234[may fluoresce violet]	38[may fluoresce violet]	?	i	?
O=C(COC(=O)CNC(=O)C1CCCCC1)Nc1ccccc1OC(F)F	i	i	i	i	i
CCOc1ccc(NC(=O)CCC(=O)NNC(=O)COc2ccc(C)cc2Br)cc1	?	46[may fluoresce violet]	?	?	?
CC(C#N)(NC(=O)CN1CCN(S(=O)(=O)c2ccccc2C#N)CC1)C1CC1 (stereo not drawn)	i	i	i	i	i
O=C(CCS(=O)(=O)c1ccc2c(c1)NC(=O)CS2)NCCc1ccc(Cl)cc1	i	i	i	i	i
CN(C)/C=C1/Sc2ccccc2C1=O	i	i	i	i	i
CNC(=O)CSc1cn(CC(=O)N(C(C)C)C(C)C)c2ccccc12	i	i	i	i	i
COc1cc2oc(=O)ccc2cc1[C@@H](O)[C@@H]1OC(C)(C)OC1(C)C	i	i	i	i	i
O=C(CSCCc1ccccn1)Nc1cccnc1	?	40[may fluoresce violet]	?	?	?
CC(C)(C)c1ccc(O)c(/C=N\O)c1	452[may fluoresce violet]	i	?	i	i
CCOc1ccccc1CN1CCN(CC2=Cc3cc(OC)ccc3OC2)CC1CCO (stereo not drawn)	205[may fluoresce violet]	i	?	i	i
O=C(O)CSc1nc2ccccc2n1Cc1ccccc1	352[may fluoresce violet]	i	?	i	i
